# Only some compounds are listed: those with a hit (about 1.7% of all), similar ones and a draw of the others.
# GLP1R cytotox = cytotoxic in the GLP-1 receptor inverse agonist counter-screen; HEK293 cAMP-luciferase reporter cells, luminescence, 24 h; 0.13% of 410,000 active; Potency, µM (top dose mostly 38.3 µM), most hits filed as inhibitors;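 also: loss of luciferase light is scored as toxicity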
#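 Luminescence readout: signal drop marks cytotoxicity. Plated cells grew 12 h at 37 °C, 5% CO2, received 23 nL compound for 24 h, then got luciferase reagent, read after 12 min at RT.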
# GLP1R ag = GLP-1 receptor (human) agonism; Potency, µM (titrated, usually from 45.6 µM), hits mostly activators; HEK293 GLP-1R CRE-luciferase, luminescence, 4-6 h; cells express a hypersensitive GLP-1R form; 0.007% of 380,000 active
# Target sequence (P43220 whole entry, looked up): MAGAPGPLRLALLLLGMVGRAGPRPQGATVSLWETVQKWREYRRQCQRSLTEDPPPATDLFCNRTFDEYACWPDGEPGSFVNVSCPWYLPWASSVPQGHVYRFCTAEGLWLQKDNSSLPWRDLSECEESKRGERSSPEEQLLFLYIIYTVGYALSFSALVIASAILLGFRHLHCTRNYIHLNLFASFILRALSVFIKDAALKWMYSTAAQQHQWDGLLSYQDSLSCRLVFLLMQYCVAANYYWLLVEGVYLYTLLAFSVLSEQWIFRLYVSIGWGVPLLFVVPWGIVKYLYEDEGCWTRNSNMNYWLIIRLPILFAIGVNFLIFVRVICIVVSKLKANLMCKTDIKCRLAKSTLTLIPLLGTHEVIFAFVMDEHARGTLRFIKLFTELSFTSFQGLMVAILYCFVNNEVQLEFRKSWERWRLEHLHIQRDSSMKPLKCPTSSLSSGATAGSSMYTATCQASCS
# GLP-1R inv ag = GLP-1 receptor (human) inverse agonism; P43220; HEK293 GLP-1R CRE-luciferase, luminescence, 24 h; GLP-1R form is constitutively active; Potency, µM (series often up to 38.3 µM), actives largely listed as inhibitors; 1.6% of 410,000 active; also: nearly all actives have a fitted effect of over 55% in size
#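 HEK293 cells stably co-expressing a cAMP-responsive luciferase reporter and constitutively active GLP-1R were seeded, incubated 12 h, then exposed to compounds for 24 h at 37 C. Luminescence was read 12 min after detection reagent; inverse agonists lower signal.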
# PTHR1 agonist = activates the human parathyroid hormone receptor PTHR1; Q03431; HEK293 GP2 PTHR1 cells, GloSensor cAMP luminescence, 1 h; Potency, µM (doses to about 115 µM), most hits filed as activators; 0.075% of 410,000 active; AID 743266; also: nearly all actives have a fitted effect of over 55% in size
#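 HEK-293-derived GP2 cells expressing PTHR1 and a GloSensor cAMP reporter, 3,000/well, plated overnight, given luciferin plus IBMX (each 0.5 mM as added) for 1 h at 37 °C, then compound for 1 h at 37 °C. Luminescence was read after 15 min at room temperature.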
# A number is an active result; n = inactive; u = inconclusive; x = no result given. Calls follow the shape of the dose curve; as a rule, active = well fitted curve in the direction sought with a large enough effect; inconclusive = small, poorly fitted or top-dose-only effect, or another doubt; inactive = no such curve, though single readings can be large; an effect the other way counts as inactive or inconclusive.
SMILES,GLP1R cytotox,GLP1R ag,GLP-1R inv ag,PTHR1 agonist
Cc1nn(-c2ccccc2)c2c1N(CC(=O)N1CCN(c3ccc(F)cc3)CC1)C(=O)CS2,n,x,n,n
COc1ccc(C2C(=O)N(C3CCCCCC3)CC(=O)N2Cc2ccc(C)cc2)cc1 (stereo not given),n,x,n,n
Cc1ccc(NC(=O)c2ccc(N(Cc3ccccc3)S(C)(=O)=O)cc2)cc1,n,x,u,n
COc1ccc(-c2oc3ccccc3c(=O)c2OC(=O)c2ccc(C)cc2)cc1,n,n,n,n
CCOc1cc(N2CCOCC2)c(OCC)cc1NC(=O)CN1CCc2ccccc2C1,n,n,4.5µM,n
COc1cc(/C=C2/C(=O)NN(c3ccc(Cl)cc3)C2=O)cc(OC)c1O,u,n,4µM,n
CN1CCN(C(=O)CCCN2C(=O)/C(=C/c3cccc(Br)c3)SC2=S)CC1,u,n,10µM,n
Cc1ccc(C)c(OCCC(=O)NCCc2ccc(Cl)cc2)c1,n,n,10µM,n
O=C(Oc1c(-c2ccccc2)oc2ccccc2c1=O)c1ccccc1,n,n,5µM,n
COc1ccc(C(=O)NC(=S)Nc2ccccc2N2CCCCC2)cc1[N+](=O)[O-],u,n,1.12µM,n
CC(C)(C)c1ccc(OCCOc2ccc(C(C)(C)C)cc2NC=O)c(NC=O)c1,n,n,4.5µM,n
CN(Cc1ccccc1)C(=O)C1CCN(Cc2cc3ccccc3n2Cc2ccccc2)CC1,n,x,10µM,n
CNC(=S)N(Cc1ccc(OC)cc1)C1CC(=O)N(c2ccc(Cl)cc2)C1=O (stereo not given),n,n,11µM,n
COc1ccc(-c2csc3ncnc(Oc4cccc5ccc(C)nc45)c23)cc1,n,n,10µM,n
O=C(NCCc1ccccc1)C1CCN(Cc2cc3ccccc3n2Cc2ccccc2)CC1,n,x,u,n
Cn1c(CN2CCCC2)nc2cc(NS(=O)(=O)c3ccc(Cl)cc3)ccc21,n,n,3.98µM,n
C[C@@H](NCCCc1cccc(C(F)(F)F)c1)c1cccc2ccccc12,x,n,x,x
Cc1cccc(C2c3[nH]c4ccccc4c3CCN2C(=O)Cc2nc(-c3ccccc3)n[nH]2)n1 (stereo not given),n,n,11µM,n
CCOC(=O)C1CCCN(C(=O)COc2ccc(C(=O)c3ccccc3)cc2)C1 (stereo not given),n,n,1.6µM,n
CSc1nc2c(sc3ccccc32)c(=O)n1Cc1ccc(C)cc1,n,n,n,n
O=C(Nc1ccc([N+](=O)[O-])cc1)C(c1ccccc1)c1ccccc1,n,n,2.24µM,n
COc1ccc(-c2cc3nc(-c4ccccc4)cc(N4CCC(O)CC4)n3n2)cc1,u,n,7.94µM,n
Cc1ccc(C)c(Cn2c(C3CC(=O)N(c4ccccc4C)C3)nc3ccccc32)c1 (stereo not given),n,x,u,n
CSCCC(c1nc2ccccc2[nH]1)n1c(=O)c(-c2cccnc2)nc2ccccc21 (stereo not given),n,x,n,n
COc1ccccc1N1CCN(S(=O)(=O)c2cc(C)sc2C)CC1,n,n,10µM,n
SMILES,GLP1R cytotox,GLP1R ag,GLP-1R inv ag,PTHR1 agonist
CNc1nc(N)c(C(=O)C23CC4CC(CC(C4)C2)C3)s1,n,n,5.62µM,n
CNC(=O)CN1C(=O)COc2ccc(S(=O)(=O)N3CCC(C)CC3)cc21,n,n,n,n
COc1cc(NC(=O)CCCc2nnc3n(CC(C)C)c(=O)c4sccc4n23)cc(OC)c1,n,x,n,n
Clc1ccc(-c2nc(NCCCN3CCOCC3)c3ccccc3n2)cc1,u,n,u,n
CCOc1ccc(CCNC(=O)CCSCc2ccc(Cl)cc2)cc1OCC,n,x,u,n
COc1ccc(-n2cc(CNCCc3ncc(C)[nH]3)c(-c3ccccc3Cl)n2)cc1,n,n,u,n
CC(C)(C)OC(=O)NCCCCCc1nnc(SCc2c(F)cccc2Cl)o1,n,n,10µM,n
CCOC(=O)N1CCN(C(=O)c2oc3ccc(S(=O)(=O)N4CCCCC4)cc3c2C)CC1,n,n,n,n
CN(C(=O)C(=O)Nc1ccc2nc3n(c(=O)c2c1)CCCCC3)c1cccc(C(F)(F)F)c1,n,x,n,n
O=c1c(-c2ccccc2)nc2ccccc2n1C(CCc1ccccc1)c1nc2ccccc2[nH]1 (stereo not given),n,x,10µM,n
CCOc1ccc(NC(=O)/C=C\C(=O)N(c2ccc(C(C)C)cc2)C(C(=O)NCc2ccco2)c2ccc(F)cc2)cc1 (stereo not given),n,x,u,n
O=C(Nc1cc(Cl)cc(Cl)c1)c1cccc(OC(F)F)c1,n,n,13µM,n
Cc1ccc(-n2ncc3c(N4CCN(C)CC4)ncnc32)cc1C,n,x,u,n
COc1ccc(-c2cc(C)no2)cc1S(=O)(=O)N1CCCN(Cc2ccc(F)cc2)C1,n,n,7.08µM,n
COc1cc(C2Oc3ccccc3C=C2[N+](=O)[O-])cc(OC)c1OC (stereo not given),n,n,11.2µM,n
CCc1ccc(CNC(=O)Cn2ccc3cc(S(=O)(=O)N4CCCCCC4)ccc32)cc1,n,x,u,n
OC(c1ccccc1)(c1ccccc1)C1CCN(CCCOc2ccc3c(c2)CCCC3)CC1,u,n,7.94µM,n
Cn1nc(C(C)(C)C)cc1C(=O)N1CCCCC1c1cc(C(=O)Nc2cccc(C#N)c2)no1 (stereo not given),n,n,10µM,n
O=C(COc1ccc(Cl)cc1)Nc1ccccc1C(=O)OCc1cc(=O)n2ccsc2n1,n,x,n,n
Cc1ccc(NC(=O)CSc2cn(CC(=O)N3CCOCC3)c3ccccc23)cc1Cl,n,x,n,n
Cc1cc(F)ccc1NC(=O)c1ccc(NS(=O)(=O)c2cc(C(C)(C)C)ccc2C)cc1,u,n,4.47µM,n
CCCNC(=S)N1CCN(C(c2ccccc2)c2ccccc2)CC1,n,n,u,n
CCN(CC)CC(=O)NC12CC3CC(CC(C3)C1)C2,n,n,n,n
O=C(CSc1ncccn1)N1CCCCCC1,n,n,n,n
CCCCN1CC(c2nc3ccccc3n2CCCCOc2cc(C)cc(C)c2)CC1=O (stereo not given),n,x,10µM,n
COc1ccc(CCNC(=O)CCS(=O)(=O)c2cc(Br)cc3c2N(C(C)=O)CC3)cc1OC,n,n,n,n
COC(=O)c1cc(S(=O)(=O)N2CCN(c3ccc(OC)cc3)CC2)c[nH]1,n,x,n,n
O=C(c1ccco1)N(Cc1ccc(Cl)cc1)Cc1ccco1,n,n,u,n
O=C(CSc1cccc2cccnc12)N1CCCC1,0.71µM,n,0.5µM,n
Cc1nc(N2CCCCC2)c2c(C)c(C(=O)Nc3cccc(C(F)(F)F)c3)sc2n1,n,n,u,n
